Shown are actives, neighbours in structure and some others; about 4.7% of the full set was active somewhere.
TRHR enhancer = qHTS for Small Molecule Agonists and Allosteric Enhancers of Human TRH Receptor: Primary Screen for Enhancers; TRHR cells, fluo-8 calcium fluorescence, EC20 TRH enhancement; 360,000 tested, 0.66% active; enhancement, % at 2 µM; in the data active means enhancement above about 30%; further: 0% is about no effect
Target sequence (P34981 whole entry, looked up): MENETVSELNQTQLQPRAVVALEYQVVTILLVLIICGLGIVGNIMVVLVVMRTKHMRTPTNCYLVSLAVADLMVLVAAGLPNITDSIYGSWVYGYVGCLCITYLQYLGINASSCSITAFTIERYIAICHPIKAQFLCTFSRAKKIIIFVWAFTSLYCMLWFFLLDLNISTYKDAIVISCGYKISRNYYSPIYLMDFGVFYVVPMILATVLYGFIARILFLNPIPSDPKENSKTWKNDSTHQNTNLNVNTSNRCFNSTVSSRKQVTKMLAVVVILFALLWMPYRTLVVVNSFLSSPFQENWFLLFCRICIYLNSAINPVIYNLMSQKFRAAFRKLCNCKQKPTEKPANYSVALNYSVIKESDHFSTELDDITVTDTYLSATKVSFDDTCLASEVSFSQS
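Enhancer read-out: after compound pinning and an initial kinetic agonist-mode read, an EC20 of TRH (10 nM final) was injected and fluo-8 calcium signal (Ex 480/Em 530) followed at 1 s/cycle for 100 cycles in TRHR-expressing cells.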
D1 PAM = Potentiators of Human D1 Dopamine Receptor: qHTS; D(1A) dopamine receptor (Homo sapiens), P21728; HEK293 TREx D1 cells, calcium flux, dopamine EC20 potentiation; potentiation, % at 10 µM; 360,000 tested, 0.036% active; AID 504651, 2011; in the data active means potentiation above about 30%; further: 0% is about no effect
TRHR ag = qHTS for Small Molecule Agonists and Allosteric Enhancers of Human TRH Receptor: Primary Screen for Agonists. TRHR cells, calcium flux fluo-8, FDSS agonist mode. activation, % at 2 µM. 360,000 tested, 0.18% active. Thyrotropin-releasing hormone receptor (Homo sapiens), P34981; further: 0% is about no effect
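TRHR-expressing cells, plated overnight in medium with 10% serum, were loaded with fluo-8 calcium dye at room temperature. After a 10 s baseline, library compound was pin-added and calcium release was recorded kinetically (ex 480/em 530) as agonist response.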
D1 agonist = Allosteric Agonists of the Human D1 Dopamine Receptor: qHTS; D(1A) dopamine receptor (Homo sapiens), P21728; HEK293 T-REx D1 cells, calcium flux, agonist mode; activation, % at 2 µM; 360,000 tested, 1% active; AID 504660, 2011; further: 0% is about no effect
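Inducible HEK293 T-REx D1 cells, force-coupled to calcium signalling, were plated at 4000 cells/well with tetracycline and held overnight at 30 C. After no-wash calcium dye loading, compound-evoked calcium rise over 180 s flagged agonists.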
D1 antag = Antagonist of Human D 1 Dopamine Receptor: qHTS; HEK293 TREx D1 cells, calcium flux, dopamine EC80; active compounds read low; activity change, negative = inhibition, % at 10 µM; 360,000 tested, 3.2% active; AID 504652, 2011; in the data active means activity change below about -30%; further: on the % scale 0 is the no-effect control and ±100 the full control effect
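Allosteric or orthosteric antagonism assessed as attenuation of the calcium response to EC80 dopamine, added 180 s after compound, in induced HEK293 Trex D1 cells loaded with no-wash calcium dye.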
* = called active by the depositor; . = no result given; ! = a repeat was not active. Unless noted, no stated cut-off is given here; in the data, active means activation above about 30%; inactive means the rest.

SMILES	TRHR enhancer	D1 PAM	TRHR ag	D1 agonist	D1 antag
COC(=O)C1=C(C)N(C)C(=O)/C1=C\c1cccs1	-7.0	-7.6	0.1	-0.1	-8.1
COc1ccc(Nc2nc(-c3ccccc3)nc3ccccc23)c(OC)c1	-4.7	-5.4	0.4	3.3	9.5
Cc1ccccc1NC(=O)CSc1nc(-c2cccs2)nc2cc(=O)[nH]n12	4.1	7.5	-0.5	2.4	-36.7*
Cn1cc(Cl)c(/C(N)=N/OC(=O)c2ccccc2C(F)(F)F)n1	-0.4	-0.8	-0.1	0.1	-6.7
O=S(=O)(NCC(c1cccs1)S(=O)(=O)c1ccccc1)c1ccc(F)cc1 (stereo not drawn)	-0.7	-1.1	0.2	-3.5	.
CCC(Sc1nc2ncccc2[nH]1)C(=O)NC1CCC(C)CC1 (stereo not drawn)	11.1	-2.6	1.2	-0.4	7.0
C=CCOC(=O)C1=C(C)NC(SCC(N)=O)=C(C#N)C1c1cccs1 (stereo not drawn)	-0.2	-3.8	-0.3	-1.1	-45.3*
CCC1(c2ccc(OC)cc2)NC(=O)N(CC(=O)N2CCc3ccccc32)C1=O (stereo not drawn)	-1.3	-5.0	7.2	38.8*	5.9
COc1ccc(-c2noc(CSc3nc4ccccc4c(=O)n3-c3ccc(C)cc3)n2)cc1	33.4*	-0.7	0.4	6.2	6.2
Cc1ccc(S(=O)(=O)c2c(Nc3ccc(C)c(C)c3)sc(C(=O)c3ccc4c(c3)OCO4)c2N)cc1	-17.8	5.8	6.5	67.6*	-22.9
Cc1nc(-c2ccc(S(=O)(=O)NCc3ccc(F)cc3)cc2)co1	1.5	-1.7	-0.4	1.1	-55.8*
Cc1cccc(N2CCN(S(=O)(=O)c3c(C(=O)N4CCC(C)CC4)c(C)n(C)c3C)CC2)c1C	-13.9	1.7	-0.3	4.7	-6.3
CCOC(=O)c1c(C)[nH]c(C(=O)N(C)CC(=O)Nc2ccc(OC)cc2)c1C	7.3	4.4	-0.3	1.3	-67.6*
O=C(Nc1cc(Cl)cc(Cl)c1)c1cc(S(=O)(=O)N2CCc3ccccc3C2)ccc1F	1.3	0.4	0.8	2.2	2.6
CC(C)c1nc2ccc(C(=O)NCCCN3CCN(c4ccccc4)CC3)cc2o1	3.3	-4.1	-0.6	3.2	-23.0
COCCCn1c(=O)c2sccc2n2c(CCCC(=O)NCc3ccc(OC)cc3)nnc12	0.9	-1.7	0.3	3.6	-31.4*
CCC(CC)C(=O)Nc1ccc(S(=O)(=O)N2CCC(c3nc4ccccc4s3)CC2)cc1	16.3	-3.2	0.0	-0.7	0.0
Cc1ccc([N+](=O)[O-])cc1-c1ccc(/C=C(\C#N)c2[nH]nc(N)c2C#N)o1	-4.5	-3.7	-0.1	0.3	-7.0
COc1cc(OC)c(NC(=O)CCCn2nc(C)c3sc4ccccc4c3c2=O)cc1Cl	0.5	-3.1	1.5	2.8	-70.6*
Cc1ccc(OCC(=O)Nc2c(C)nn(-c3ccccc3)c2C)c(Br)c1	-3.2	-4.3	-0.3	14.6	-37.1*
Cc1ccc(C2=NN(C(=O)CCCC(=O)O)C(c3ccco3)C2)cc1 (stereo not drawn)	-7.6	-3.3	-0.3	74.4*	-13.3
Cc1cccc(-c2cc(C(=O)Nc3cccnc3)c3ccccc3n2)c1	16.3	8.3	0.6	1.2	-1.5
CC1=C(OC(=O)c2ccccc2)C(C)(C)C(c2ccccc2)OC1=O (stereo not drawn)	2.0	-6.3	-0.8	0.7	-38.5*
O=C(Nc1ccncc1NC(=O)c1cccc([N+](=O)[O-])c1)c1cccc([N+](=O)[O-])c1	6.6	-1.6	0.0	0.2	-7.9
COc1ccc(-c2nnc(SCC(=O)Oc3cccc(C)c3C)o2)cc1	12.6	-1.6	0.4	0.9	-3.6
SMILES	TRHR enhancer	D1 PAM	TRHR ag	D1 agonist	D1 antag
COc1ccc(NC(=O)CSc2nnc(Cc3cccn3C)n2-c2ccc(C)cc2)cc1OC	2.0	-3.2	-0.5	0.3	-39.3*
CCCN1CCC(NC(=O)c2cccc(Oc3ccccc3)c2)CC1	-3.7	-5.3	1.7	2.1	-13.7
Cc1[nH]c2ccc(-c3nnc(SCC(=O)c4ccc(F)cc4)o3)cc2c1C	5.4	-7.5	0.8	2.3	-40.1*
CC(C)(C)OC(=O)Cc1nnc(-c2cc3ccccc3[nH]2)o1	-7.4	-0.9	1.1	3.1	7.1
COc1ccccc1NC(=O)C1CCCN(c2ncnc3onc(-c4ccc(F)cc4)c23)C1 (stereo not drawn)	-3.8	1.1	-0.8	2.6	-4.2
O=C(Nc1cccc(Cl)c1)c1ccc2nc(Cc3ccccc3)oc2c1	-0.5	-1.1	0.5	8.0	-2.6
CC(=O)c1sc(NC(=O)C(C)Oc2ccc3c(C)cc(=O)oc3c2)nc1C (stereo not drawn)	18.8	-0.7	-0.2	5.7	4.4
CN1C(=O)C2CN(CCc3ccccc3)CNC2N(C)C1=O (stereo not drawn)	-3.1	-11.7	0.1	3.1	-35.1*
O=C1CC(SC2=NCCS2)C(=O)N1c1ccc(Cl)cc1 (stereo not drawn)	-3.7	-4.6	0.1	3.5	4.8
COc1cccc2c(=O)c3c(cnn3C)n(C)c12	-2.8	-1.1	0.4	1.6	2.0
COc1ccc(NC(=O)CN2C(=O)CC(C)(C)S(=O)(=O)c3ccccc32)cc1	-2.3	-8.5	-0.2	0.9	-33.1*
Cc1cc(-c2n[nH]c(=S)n2/N=C/c2ccc(C)o2)n[nH]1	39.8*	0.8	-0.2	3.5	4.6
Cc1ccccc1C(=O)NCC(=O)OC(C(=O)Nc1cc(C(F)(F)F)ccc1Cl)c1ccccc1 (stereo not drawn)	-8.4	-3.8	2.3	13.3	-8.3
O=C(NCCCn1ccnc1)c1cccc(S(=O)(=O)Nc2ccc(F)cc2)c1	-0.7	1.8	0.2	3.4	5.2
COc1ccc(S(=O)(=O)N(Cc2nc(-c3ccc(C)cc3)no2)C2CCCCC2)cc1	-7.7	-1.4	2.1	10.6	7.2
CC(C)(C)c1cc[n+](-c2[nH]c(=O)sc2/C=N/NC([S-])=Nc2ccccc2)cc1	0.9	-1.9	18.1	90.5*	4.3
CCCCN(C(=O)C1CC(=O)N(CCc2ccc(OC)c(OC)c2)C1)c1c(N)n(CCCC)c(=O)[nH]c1=O (stereo not drawn)	30.3*	5.8	-0.1	1.9	8.6
Cc1c(N(C)C)nc2ccccc2c1N	-2.3	-1.6	1.2	2.1	-8.5
CN1CCN(C(=O)c2c(NC(=O)c3ccco3)sc3c2CCC(C(C)(C)C)C3)CC1 (stereo not drawn)	13.6	-5.9	-1.3	34.1*	-0.9
Cc1nn(C(C)C(=O)NCC2CCCO2)c(=O)c2cc3occc3n12 (stereo not drawn)	4.6	-8.8	0.9	0.2	-32.9*
CC(C)[C@H](NC(=O)c1ccc(Cl)c([N+](=O)[O-])c1)C(=O)NCc1ccc(Cl)cc1Cl	-5.0	-3.5	0.7	5.4	-39.2*
CCC(OC(=O)c1ccco1)C(=O)NCc1ccc(C)cc1 (stereo not drawn)	-22.5	-10.5	-0.2	-0.6	-76.8*
O=C(O)c1cc2cc(F)ccc2[nH]1	3.1	-0.2	0.3	44.4*!	4.4
